From ChEMBL document CHEMBL3988442, “University of Dundee, Small-Polar-MMV Screening Library” (2021)
The whole screen tested about 69,000 compounds, of which about 950 (1.4%) showed an effect of 50% or more. The sample holds strong results, similar compounds and a random draw of the others, so the mix is not that of the screen.

Tested on: Mycobacterium tuberculosis
Assay: Cornell M. t heat shock assay; further: in the data most compounds retested in dose-response had high values
Assay type: functional, organism-based
Set-up: dose or concentration left out as unconfirmed

Point of comparison: `O=C(NCc1ccccn1)c1cnc(C2CCCN2)cn1` (stereo unspecified), “Percent Effect” value 52.39%. Against it:
- Cc1ccc([C@]2(O)CC[C@H]3CN(Cc4cccc(F)c4F)C[C@H]32)nc1.O=C(O)CC(O)(CC(=O)O)C(=O)O — lower, 2.948%
- Cc1ccc([C@]2(O)CC[C@H]3CN(Cc4cccc(Cl)c4Cl)C[C@H]32)nc1.O=C(O)CC(O)(CC(=O)O)C(=O)O — higher, 90.52%
- O=C(O)CC(O)(CC(=O)O)C(=O)O.O[C@@]1(c2ccccn2)CC[C@H]2CN(Cc3cccc(Cl)c3Cl)C[C@H]21 — lower, 14.33%
- Cl.NC(=O)CCc1cccc(C2CCNCC2)n1 — lower, 3.085%
- COc1ccccc1CC(=O)N1CCCC(n2nc(C)nc2C)C1 (stereo unspecified) — lower, -10.87%
- CC[C@@H]1N(Cc2ccc(C)s2)CCC[C@]12CCC(=O)N2C.O=C(O)C(F)(F)F — lower, 1.978%
- COCCn1cc2c(n1)C(CNC(=O)c1cc(C)[nH]c1C)OCC2 (stereo unspecified) — lower, 38.13%
- Cc1cc(C(=O)NCC2OCCc3cn(CC4CC4)nc32)c(C)[nH]1 (stereo unspecified) — higher, 105.1%
- CS(=O)(=O)CC(=O)NCC1OCCc2cn(CC3CC3)nc21 (stereo unspecified) — lower, 11.68%
- Cn1cc(CN2CCC3(CCCN3Cc3cccnc3)CC2)cn1.O=C(O)C(F)(F)F.O=C(O)C(F)(F)F.O=C(O)C(F)(F)F — lower, -39.86%
- COc1ccc(NC(=O)NC(C)Cn2cccn2)cn1 (stereo unspecified) — lower, 0.2337%
- CC(=O)c1ccc(NC(=O)NC(C(=O)N(C)C)C(C)C)cc1 (stereo unspecified) — lower, 30.77%
- Cc1ccc(NC(=O)NC(C)Cn2cccn2)cc1 (stereo unspecified) — lower, 0.5452%
- CC(C)C(NC(=O)Nc1ccc(F)cc1)C(=O)N(C)C (stereo unspecified) — higher, 54.32%
- CC(Cn1cccn1)NC(=O)Nc1ccc(F)cc1 (stereo unspecified) — higher, 97.32%
- CC(=O)c1ccc(NC(=O)N[C@H](C(=O)O)C(C)C)cc1 — lower, -1.764%
- O=C(O)C(F)(F)F.O=C(O)C(F)(F)F.c1cc(CO[C@@H]2CC[C@H]3[C@H]2OCCN3Cc2ccoc2)ccn1 — lower, -10.25%
- Cc1nc(CN2C[C@@H]3CN(C(=O)c4ccnnc4)C[C@@H]3C2=O)cs1.O=C(O)C(F)(F)F — lower, 0.6336%
- CN(C)CCN1CCCC12CCN(C(=O)c1cccnc1)CC2.O=C(O)C(F)(F)F.O=C(O)C(F)(F)F — lower, -6.366%
- CC(C)N1CCO[C@H]2CN(C(=O)c3ccsc3)C[C@H]21.O=C(O)C(F)(F)F — lower, -22.87%
- O=C(Nc1cccc(N2CCCC2)c1)C1CCCN1c1nccs1 (stereo unspecified) — lower, 5.051%
- O=C(Nc1cccc2c1CCCC2)C1CCCN1c1nccs1 (stereo unspecified) — lower, 50.83%
- O=C(Nc1cccc(F)c1)C1CCCN1c1nccs1 (stereo unspecified) — lower, 8.306%
- CCC(C)N1CCC2(CC1)CN(c1cncnc1)C(=O)CO2.O=C(O)C(F)(F)F (stereo unspecified) — lower, -21.63%
- Cc1nc(-c2ccc(F)c(F)c2)cc(C2CCNCC2)n1.Cl — lower, -7.049%
- Cn1cc(C2CC(=O)NC23CCN(Cc2cccc(F)c2)CC3)cn1.O=C(O)C(F)(F)F (stereo unspecified) — lower, -23.11%
- CCOc1ccc(CN2CCc3nc4ccsc4c(=O)n3CC2)cc1.Cl — lower, 16.23%
- CCOCc1nn(C)c2c1CN(Cc1cccs1)CC2.O=C(O)C(F)(F)F — lower, 29.88%
- CC(C(=O)NN1CCOCC1)n1nc(C(F)(F)F)c(Cl)c1C1CC1 (stereo unspecified) — lower, -25.21%
- CN(C)CCN1CCO[C@H]2CN(C(=O)c3ccsc3)C[C@H]21.O=C(O)C(F)(F)F.O=C(O)C(F)(F)F — lower, 25.92%
- O=C(C1CCC1)N1CC[C@H](O)[C@@H]1Cc1cccnc1.O=C(O)C(F)(F)F — lower, 0.09339%
- Cc1cc(N2CCCC(c3nccnc3N(C)C)C2)ncn1 (stereo unspecified) — lower, -16.62%
- CCCC(NC(=O)c1ccccn1)c1nnc2ccccn12 (stereo unspecified) — lower, -4.17%
- CC(C)CC(NC(=O)c1ccco1)c1nnc2ccccn12 (stereo unspecified) — higher, 66.07%
- CC(C)CC(NC(=O)c1ccco1)c1nc2cccnc2n1C (stereo unspecified) — lower, -10.38%
- Cc1ccc(CN2CCc3c(COCC4CC4)nn(C)c3C2)s1.O=C(O)C(F)(F)F — lower, -29.84%
- Cc1ccsc1CN1CCn2c(COc3cccnc3)cnc2C1C.O=C(O)C(F)(F)F.O=C(O)C(F)(F)F (stereo unspecified) — lower, 9.479%
- CC(=O)N1CCC12CCN(Cc1ccco1)CC2.O=C(O)C(F)(F)F — lower, -13.47%
- Cc1cc(Nc2ncccn2)nc(C2CCCN(CCO)C2)n1 (stereo unspecified) — lower, 17.06%
- Cc1cc(Nc2cnccn2)nc(C2CCCN(CCO)C2)n1 (stereo unspecified) — higher, 103.5%
- Cc1cc(Nc2ccccn2)nc(C2CCCN(CCO)C2)n1.O=CO (stereo unspecified) — lower, -14.49%
- CC(=O)N1CC(=O)N(c2ccccc2)CC12CCN(Cc1ccoc1)C2.O=C(O)C(F)(F)F (stereo unspecified) — lower, -0.426%
- Fc1ccc(CNCC2OCCc3cn(CC4CC4)nc32)cc1.O=C(O)C(F)(F)F.O=C(O)C(F)(F)F (stereo unspecified) — lower, 12.69%
- Cc1noc(C)c1CN1CCc2ncnc(-c3cccnc3)c2CC1.O=C(O)C(F)(F)F.O=C(O)C(F)(F)F — lower, 12.88%
- COc1cc(C(=O)Nc2nc(C)no2)cc(Cl)c1OC — higher, 101%
- COc1cc(C(=O)Nc2nc(C)no2)ccc1C — higher, 106.9%
- COc1cc(C(=O)NCc2ccc3c(c2)CCCN3C)cc(OC)c1Br — lower, -0.1722%
- COc1cc(C(=O)NS(=O)(=O)c2cc(Cl)sc2Cl)ccc1OC(F)F — lower, -14.59%
- COc1cc(C(=O)NS(=O)(=O)c2cccc(C#N)c2)cc(OC)c1Br — lower, -8.929%
- COc1cc(C(=O)Nc2c(C)noc2C)ccc1C — lower, -2.052%
- COc1cc(C(=O)Nc2cn[nH]c2)ccc1C — lower, -19.45%
- COc1cc(C(=O)Nc2nc(C)no2)ccc1OC1CCCC1 — lower, -1.479%
- COc1cc(C(=O)Nc2nc(C)no2)ccc1OC(F)F — higher, 79.09%
- COc1cc(C(=O)Nc2nc(C)no2)cc(OC)c1Br — higher, 104.3%
- COc1cc(C(=O)NS(=O)(=O)c2cncc(Br)c2)cc(Cl)c1OC — lower, -14.73%
- COc1cc(C(=O)NS(=O)(=O)c2cccc(C#N)c2)cc(Cl)c1OC — lower, -1.963%
- O=C(N1CCCC1)N1CCO[C@H]2[C@@H](Oc3ccccn3)CC[C@@H]21.O=C(O)C(F)(F)F — lower, 0.1764%
- Cc1ccc(CN2CC[C@@H]3OCCN(S(C)(=O)=O)[C@H]3CC2)s1.O=C(O)C(F)(F)F — lower, 16.37%
- O=C(N1CCCC1)N1CCc2onc(COc3cccnc3)c2C1.O=C(O)C(F)(F)F — lower, -4.712%
- CC(C)Cc1cc(C(=O)NCC2CCCN(Cc3ccco3)C2)on1 (stereo unspecified) — lower, 16.01%
- CC(C)Cc1cc(C(=O)NCC(O)CN2CCCCCC2)on1 (stereo unspecified) — lower, -12.74%
- CC(C)Cc1cc(C(=O)NC(C)(C)CN2CCCCCC2)on1 — higher, 72.52%
- CCc1ncnc2c1CCN(C(=O)c1ccccn1)CC2.O=C(O)C(F)(F)F — lower, -22.3%
- CSc1ncccc1C(=O)N1C[C@H]2CC[C@@H]1CN(C(=O)N(C)C)C2 — lower, -1.597%
- O=C(NCc1ccccn1)c1cncc(C2CCCN2)n1 (stereo unspecified) — lower, 2.609%
- Cc1nc(C(=O)NCc2ccccn2)cc(C2CCCN2)n1 (stereo unspecified) — lower, 45.77%
- Cc1csc(NC(=O)c2cnc(C3CCCN3)cn2)n1.Cl (stereo unspecified) — higher, 82.89%
- Cc1csc(NC(=O)c2cnc(C3CCNCC3)cn2)n1.Cl — lower, -24.76%
- Cc1csc(NC(=O)c2cnc(C3CCCN(C)C3)cn2)n1 (stereo unspecified) — lower, 23.5%
- Cl.Cn1ccnc1C1(O)CCN(C(=O)CCc2ccccc2)CC1 — lower, 1.719%
- Cc1noc(C)c1CN1CCc2c(CNc3nccs3)n[nH]c2C1.O=C(O)C(F)(F)F — lower, 8.041%
- CCCNC(=O)c1cc2c(s1)CCN2C(=O)CN(C)C.O=C(O)C(F)(F)F — lower, 1.454%
- C[C@H]1CN(c2ccccn2)C[C@@]12CCN(c1cccnc1)C2=O.O=C(O)C(F)(F)F.O=C(O)C(F)(F)F — lower, 11.35%
- COc1ccc(CN2CCC3(CC(=O)N(c4cncnc4)C3)C2)cc1.O=C(O)C(F)(F)F (stereo unspecified) — lower, -12.31%
- CN1CCC(c2nc3ccc(-c4ccccc4)cn3n2)CC1.O=C(O)C(F)(F)F — lower, -24.93%
- COc1ccccc1Cc1cncc(N2CC(C(=O)O)C2)n1.Cl — lower, 2.257%
- CN(C)c1nc2c(c(N(C)Cc3n[nH]c4c3CCCC4)n1)CCNCC2 — lower, 31.61%
- CN(C)c1nc2c(c(N(C)Cc3n[nH]c4c3CCCCC4)n1)CCNC2 — higher, 76.86%
- CN(Cc1n[nH]c2c1CCCC2)c1nc(C2CC2)nc2c1CCNCC2 — lower, 1.399%
- CCS(=O)(=O)N1C[C@@H](OCc2ccccn2)[C@@H]2OCCC[C@@H]21.O=C(O)C(F)(F)F — lower, -14.72%
- CCC1(CC)Cc2ccccc2-c2nc(NCCO)[nH]c(=O)c21 — lower, -12.78%
- CCC1(CC)Cc2ccccc2-c2nc(NCCCO)[nH]c(=O)c21 — lower, 0.6588%
- CCC1(CC)Cc2ccccc2-c2nc(CN(C)C)nc(O)c21 — lower, 51.81%
- Cc1cccc(C(=O)N2C[C@@H]3COC[C@@H](CC(=O)N4CCCC4)[C@@H]3C2)n1.O=C(O)C(F)(F)F — lower, -12.77%
- Cc1ccc(N2CCCC3(COCCN(c4ncccn4)C3)C2)nn1.O=C(O)C(F)(F)F (stereo unspecified) — lower, -5.221%
- O=C(O)C(F)(F)F.O=C(c1cc(C2CC2)on1)N1C[C@@H]2COC[C@]2(COc2cccnc2)C1 — lower, 24.08%
- CCc1cnc(N2CCC3(CC(=O)N(Cc4csc(C)n4)C3)C2)nc1.O=C(O)C(F)(F)F (stereo unspecified) — lower, 1.546%
- Cc1nc(C)n(CC2CCCN(c3ncnc4ccsc34)C2)n1 (stereo unspecified) — higher, 56.12%
- Cc1nc(C)n(CC2CCCN(c3ncnc4ccccc34)C2)n1 (stereo unspecified) — lower, -1.971%
- Cc1nc(C)n(CC2CCCN(c3ncnc4sccc34)C2)n1 (stereo unspecified) — lower, 24.39%
